# TNAP Pi inh: blocks human TNAP phosphate release | P05186 | 21,000 tested, under 10 active | purified TNAP, pNPP, malachite green phosphate absorbance | inhibition, % at 20 µM
# Target sequence (P05186 whole entry, looked up): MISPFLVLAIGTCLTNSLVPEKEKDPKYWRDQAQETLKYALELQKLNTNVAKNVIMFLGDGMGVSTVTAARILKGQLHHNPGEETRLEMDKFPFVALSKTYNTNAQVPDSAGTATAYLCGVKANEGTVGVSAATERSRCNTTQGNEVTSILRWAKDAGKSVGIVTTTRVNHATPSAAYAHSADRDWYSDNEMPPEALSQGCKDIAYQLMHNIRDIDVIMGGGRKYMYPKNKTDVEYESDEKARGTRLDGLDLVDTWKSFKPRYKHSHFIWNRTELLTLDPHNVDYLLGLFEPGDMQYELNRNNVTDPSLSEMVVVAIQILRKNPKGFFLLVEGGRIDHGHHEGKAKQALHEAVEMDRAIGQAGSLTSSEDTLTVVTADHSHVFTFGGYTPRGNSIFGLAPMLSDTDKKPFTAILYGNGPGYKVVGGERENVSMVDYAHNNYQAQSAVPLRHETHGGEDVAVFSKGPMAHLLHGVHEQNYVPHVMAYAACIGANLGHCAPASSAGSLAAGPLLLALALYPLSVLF
# TNAP inh pNP: inhibitors of human tissue-nonspecific alkaline phosphatase. purified TNAP, pNPP hydrolysis, absorbance 405 nm. inhibition, % at 20 µM. 21,000 tested, under 10 active;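 also: 0% = DMSO only wells and 100% = 1 mM levamisole wells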
# Numbers without * were called inactive. The list is a sample of the results.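 The calls were made as follows: active = inhibition above 50% at the 20 µM single-dose screen; inactive = the rest.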
SMILES,TNAP Pi inh,TNAP inh pNP
Cc1nc(N2CCN(C(=O)c3ccc(Cl)cc3)CC2)c(C#N)c2c1COC(C)(C)C2,-22,0
O=c1c2sc3nc(N4CCOCC4)c4c(c3c2ncn1Cc1ccco1)CCCC4,0,0
C=CCc1c(C)c(C#N)c2nc3ccccc3n2c1N1CCN(C)CC1,7,1
C/C(Sc1nnc(Cc2ccccc2)o1)=C(/O)c1ccccc1,15,2
Cc1ccccc1N1C(=O)N(c2cccc(C(F)(F)F)c2)C2CS(=O)(=O)CC21 (configuration not stated),20,4
O=c1c2c3nc4ccccc4nc3n(/N=C/c3cccs3)c2ncn1-c1ccccc1,8,6
O=C(NCc1ccccc1)NC1(C(=O)N2CCOCC2)CCCCC1,10,1
CCOC(=O)c1ccc(CNC(=O)c2cc(C(C)(C)C)oc2C)o1,7,4
CCCCCC(=O)N1CC2(CC)CN(C(=O)CCCCC)CC(CC)(C1)C2=O,0,0
O=C(CSc1nc(-c2ccc(F)cc2)cs1)N1CCN(C(=O)c2ccco2)CC1,0,0
CCn1c(=O)c(C2=NS(=O)(=O)c3ccccc3N2)c(O)c2ccccc21,1,-1

# Compound activity from PubChem BioAssay.
